Shown are actives, neighbours in structure and some others; about 5.6% of the full set was active somewhere.
H9c2 protect = myocardial damage modulation in H9c2 cells; actives 0.63% (n = 360,000); H9c2 cardiomyocytes, H2O2 injury protection, ATPLite, 2 h; protection from H2O2 cell death, % at 20 µM;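 active means compounds giving at least 50% protection of heart cells from peroxide-induced death in the single-dose screen, raw or plate-pattern-corrected value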
PfG6PD inh = PfG6PD (Plasmodium falciparum) enzyme inhibition | inhibition, % at 20 µM | AID 504690 | PfGluPho enzyme, NADPH resazurin-diaphorase fluorescence | actives 0.78% (n = 350,000);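 active means inhibition reaching at least a set limit at 20 µM in the primary screen, cut at about 59% in these data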
ALR inh = inhibitors of human sulfhydryl oxidase ALR | P55789 | purified ALR, DTT oxidation, H2O2 HRP-luminol luminescence | inhibition, % (concentration not given with the values) | actives 3.8% (n = 290,000);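 active means mean replicate inhibition above about 79%, with every replicate also reaching it, limit read from the data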
Target sequence (P55789 whole entry, looked up): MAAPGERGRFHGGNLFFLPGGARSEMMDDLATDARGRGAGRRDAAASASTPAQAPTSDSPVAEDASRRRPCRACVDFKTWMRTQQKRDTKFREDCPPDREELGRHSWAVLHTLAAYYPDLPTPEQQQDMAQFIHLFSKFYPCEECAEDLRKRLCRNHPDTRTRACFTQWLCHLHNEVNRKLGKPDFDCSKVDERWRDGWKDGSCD
PHOSPHO1 block = inhibitors of human PHOSPHO1 phosphatase. inhibition, % at 13.3 µM. recombinant PHOSPHO1, absorbance phosphatase assay. AID 1565. actives 1.1% (n = 290,000). Q8TCT1; in the data active means inhibition above about 60%
Target sequence (Q8TCT1 whole entry, looked up): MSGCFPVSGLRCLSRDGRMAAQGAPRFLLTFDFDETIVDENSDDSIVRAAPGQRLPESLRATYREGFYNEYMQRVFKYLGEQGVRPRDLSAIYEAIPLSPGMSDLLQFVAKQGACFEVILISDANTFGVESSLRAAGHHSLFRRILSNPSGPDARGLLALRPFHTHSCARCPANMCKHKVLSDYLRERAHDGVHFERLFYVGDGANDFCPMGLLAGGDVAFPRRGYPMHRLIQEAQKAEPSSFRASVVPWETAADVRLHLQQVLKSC
M18AAP inhibitor = PfM18AAP enzyme inhibition; recombinant PfM18AAP, H-Glu-NHMec fluorogenic cleavage; inhibition, % at 7.35 µM; actives 1.2% (n = 290,000); AID 1822;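 active means inhibition above the campaign mean inhibition over all tested compounds plus 3 SD, cut at about 28% in these data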
Each line names hits and unclear results; the compound was inactive in the other large screens.

COc1ccccc1N1CCN(c2cc(N3CCCC3)nc(C)n2)CC1	ALR inh inconclusive
COc1cccc(/C=N/NC(=S)Nc2cccc(C(=O)O)c2)c1	M18AAP inhibitor 29
Nc1cc(=O)[nH]c(N2CCN(c3ccccc3)CC2)n1	none
Cc1cccc(NC(=O)CSc2nc(NS(=O)(=O)c3ccccc3)cc(=O)[nH]2)c1	ALR inh 99
O=C(O)c1ccc(/C=N/N2CCN(c3ccccc3)CC2)cc1	none
CN(CCCn1ccc(N)nc1=O)Cc1ccco1	none (no result: ALR inh, PHOSPHO1 block, M18AAP inhibitor)
Cc1ccc(-c2nc3ncccn3c2NC2CCCCC2)o1	ALR inh 99
CCOC(=O)C1CCN(S(=O)(=O)c2c(Cl)ccc3nonc23)CC1	none (no result: PfG6PD inh)
O=C(Nc1nnc(C2CC2)s1)c1cc(-c2ccccc2)nn1-c1ccccc1	H9c2 protect 52 (no result: ALR inh)
Cc1ccccc1C(=O)NCC(=O)OC1CCCCC1=O (stereo unspecified)	none (no result: PHOSPHO1 block, M18AAP inhibitor)
CCOc1ccc(NC(=O)CSC(N)=O)cc1	ALR inh 99
O[C@H]1CN(CC2CCCCC2)[C@@H](c2ccccc2)C[C@@H]1n1cc(C2CC2)nn1	none (no result: ALR inh, PHOSPHO1 block, M18AAP inhibitor)
O=C(Cc1ccc(Br)cc1)OCC(=O)N1CCCCCC1	none (no result: PHOSPHO1 block, M18AAP inhibitor)
CCOC(=O)c1c(NC(=O)CSc2nnnn2-c2ccc(OC)cc2)sc(C)c1C	PfG6PD inh 90, PHOSPHO1 block 87
CCCC(=O)N1c2ccccc2C(=C2SC(C(=O)OC)=C(C(=O)OC)S2)C(=S)C1(C)C	none
Nc1ccc(-c2nc3cc(N)ccc3s2)cc1	ALR inh 99
Cc1ccc(NS(=O)(=O)c2ccc3c(c2)NC(=O)CCS3)c(Br)c1	PHOSPHO1 block 65
CN(C)S(=O)(=O)c1ccc(NC(=O)CSc2ncnc3ccccc23)cc1	none (no result: ALR inh)
Cc1ccc2c(c1)C(=O)N1c3cc(C)c(C)cc3NC(=O)C1C(=O)N2 (stereo unspecified)	none (no result: PfG6PD inh, ALR inh, PHOSPHO1 block, M18AAP inhibitor)
CC(=N\NC(=O)c1ccccc1)/C(=N/O)C(=O)Nc1ccccc1	none
c1cn2cc(-c3ccc4c(c3)OCO4)nc2s1	ALR inh 95, PHOSPHO1 block 68
CCN(CCCNC(=O)c1c(C)cc(=O)oc1C)c1cccc(C)c1	ALR inh 100
COCc1c(C(=O)NCC(c2ccco2)N2CCCC2)oc2ccccc12 (stereo unspecified)	none (no result: ALR inh, PHOSPHO1 block, M18AAP inhibitor)
Cc1ccccc1NC(=O)Cc1nc(COC(=O)Cc2c(F)cccc2Cl)cs1	none (no result: ALR inh, PHOSPHO1 block, M18AAP inhibitor)
Cc1[nH]c2ccccc2c1CCCO	ALR inh 98.8 (no result: H9c2 protect)
Cc1ccc(C(=O)COC(=O)CCN2C(=O)C3C4C=CC(C5CC45)C3C2=O)cc1 (stereo unspecified)	none
COC(=O)[C@@H](NC(=O)c1ccc2c(c1)S(=O)(=O)c1ccccc1C2=O)C(C)C	none (no result: ALR inh)
CCCCNC(=S)NNC(=O)c1ccoc1C	M18AAP inhibitor 29 (no result: ALR inh)
Cc1cccc(-c2c3c(=O)n(C)c(=O)n(C)c3cn2-c2ccc(O)cc2)c1	ALR inh 95.2 (no result: PHOSPHO1 block)
O=C(CSc1nc2c(sc3ccccc32)c(=O)n1CCCN1CCCC1)NCC1CCCO1 (stereo unspecified)	none
COc1ccc(Cl)cc1-c1nc(SCC(=O)N(C)C)n[nH]1	none (no result: ALR inh)
Cc1cc(C(=O)CSc2ncnc3ccccc23)c(C)n1C1CC1	ALR inh 98.0 (no result: PHOSPHO1 block, M18AAP inhibitor)
CCCCN(CCCC)S(=O)(=O)c1ccc(C(=O)Nc2nnc(CSC)o2)cc1	H9c2 protect 50
S=c1[nH]nc(COc2ccccc2)n1/N=C/C=C/c1ccco1	ALR inh 97.2
Cc1ccc(C2(C)NC(=O)N(CC(=O)Nc3ccccc3N3CCCC3)C2=O)cc1 (stereo unspecified)	ALR inh 77 (no result: PHOSPHO1 block, M18AAP inhibitor)
Cc1ccc(-c2csc(NC(=O)CN3CC(C)OC(C)C3)n2)cc1 (stereo unspecified)	ALR inh 98
COc1ccc(NC2CCCN(C(=O)c3ccc(OC)cc3OC)C2)cc1 (stereo unspecified)	ALR inh 99
COc1cc(/C=C/C(=O)c2ccc(F)cc2)cc(OC)c1OC	ALR inh 97
NC(C(=O)O)C1ON=C(Cl)C1O (stereo unspecified)	none (no result: ALR inh, PHOSPHO1 block, M18AAP inhibitor)
CCc1ccc(C(=O)N2CCN(c3ccc(NC(=O)c4cccnc4)cc3)CC2)cc1	none
COc1ccc(/C=C2\C(=O)ON=C2c2ccccc2)cc1	ALR inh 98
CC(S(=O)(=O)c1ccccc1)S(=O)(=O)c1ccccc1	none (no result: ALR inh, PHOSPHO1 block, M18AAP inhibitor)
CCc1nnc(NC(=O)CSc2nnc(Cc3cc(=O)[nH]c(=O)[nH]3)n2-c2ccc(OC)cc2)s1	none
CSc1nccn1CC(=O)Nc1ccc(F)cc1	ALR inh 98
COC(=O)c1ccc(CSc2nnc(NCc3ccccc3)s2)o1	none
CCOC(=O)N1CCN=C1SCc1ccc(Cl)c(Cl)c1	ALR inh 98.6
CN1c2ccc([N+](=O)[O-])cc2N(C)C1(C)c1ccccc1 (stereo unspecified)	ALR inh 99.2
O=C1c2cccc3c([N+](=O)[O-])ccc(c23)C(=O)N1c1ccccn1	none
COC(=O)C1=C(C(=O)OC)SC(=C2C(=S)C(C)(C)N(C(=O)C3CC3)c3ccccc32)S1	PHOSPHO1 block 78.7
CC(=O)c1ccccc1OC(=O)COc1ccc(Cl)cc1C	ALR inh 96 (no result: H9c2 protect)
Cc1ccc2nc(-c3ccc(N4C(=N)SC5CS(=O)(=O)CC54)cc3)sc2c1 (stereo unspecified)	none (no result: ALR inh)
CCC(=O)Nc1cc(NC(=O)CSc2nnc(C(C)C)n2CC)ccc1C	none
Cc1nn(-c2ccccc2)c(C)c1/C=N/NC(=O)c1cc(-c2ccccc2)n[nH]1	H9c2 protect 75
O=C(NNC(=O)c1n[nH]c2ccccc12)c1ccccc1	none (no result: ALR inh, PHOSPHO1 block, M18AAP inhibitor)
COc1ccc(OC)c(Nc2nc(N)c([N+](=O)[O-])c(N3CCOCC3)n2)c1	H9c2 protect 52
Cc1cccnc1NC(=S)Nc1ncccc1C	none
Cc1ccc(S(=O)(=O)/N=C(/Nc2ccc([N+](=O)[O-])cc2[N+](=O)[O-])c2ccccc2)cc1	none (no result: PHOSPHO1 block, M18AAP inhibitor)
Cc1ccc(C(=O)/C=C/C(=O)O)cc1	ALR inh 98
C=CCOc1ccc(C2C(C(=O)c3ccco3)=C(O)C(=O)N2c2nnc(C)s2)cc1 (stereo unspecified)	none
Cc1cc(Nc2cc(Cl)nc(Sc3ccc(NC(=O)C4CC4)cc3)n2)n[nH]1	none (no result: PHOSPHO1 block, M18AAP inhibitor)
S=C1NC2=C(CCC/C2=C\c2ccc(Cl)cc2)C(c2ccc(Cl)cc2)N1 (stereo unspecified)	PHOSPHO1 block 91.8
CCOC(=O)C1CCCN(C(=O)C2CCN(S(=O)(=O)c3cccs3)CC2)C1 (stereo unspecified)	none
CCN1CCc2c(OCC(=O)Nc3ccc(C)cc3)cccc2C1=O	PHOSPHO1 block 62
CC(C)(C)OC(=O)N1CCC2(CC1)C(C#N)=C(N)OC1=C2C(=O)CCC1	none (no result: ALR inh)
